# Measurements as given in PubChem BioAssay.
# Active and inactive are the calls of the source.
# How the values were obtained:
# [1] = binders of probe aFSTL3 on microarray, primary screen, stem cell growth factor project, biochemical, small-molecule microarray, fluorescence 635/667 (AID 1064); details: higher = more signal;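 note: measures binding of the biotinylated anti-FSTL3 antibody to printed compounds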
# [2] = binders from COS7 lysate, DM2A8 probe, primary screen, torsin A project, cell lysate, small-molecule microarray, fluorescence 635/667 (AID 1065); details: higher = more signal, COS7 lysate expressing mutant human TOR1A
# [3] = binders of probe aFGF2 on microarray, primary screen, stem cell growth factor project, biochemical, small-molecule microarray, fluorescence 635/667 (AID 1067); details: higher = more signal;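 note: measures binding of biotinylated aFGF2 protein to printed compounds on slides; z-score merges feature fluorescence and signal-to-noise across triplicate slides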
# [4] = binders of probe aFGF10 on microarray, primary screen, stem cell growth factor project, biochemical, small-molecule microarray, fluorescence 635/667 (AID 1071); details: higher = more signal;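 note: score merges 667 nm spot intensity and signal to noise from triplicate slides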
# [5] = target: Neurogenic locus notch homolog protein 2 (Homo sapiens) (UniProt Q04721); test: Notch2 binders on small-molecule microarrays, primary screen, biochemical, small-molecule microarray, 635 nm fluorescence, stem cell growth factors (AID 1073); details: Notch2 binding, higher = more signal
# [6] = target: Pro-neuregulin-1, membrane-bound isoform (Homo sapiens) (UniProt Q02297); test: NRG1 binders on small-molecule microarrays, primary screen, psychiatric disease protein project, biochemical, small-molecule microarray, fluorescence 635/667 (AID 1075); details: NRG1 binding, 635 nm fluorescence, higher = more signal;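 note: score combines 667 nm spot fluorescence with signal to noise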
# [7] = tested on: Neuregulin-1 EGF-like domain; test: binders of neuregulin-1 EGF-like domain, primary screen, biochemical, small-molecule microarray, 635 nm fluorescence (AID 1081); details: small-molecule microarray binding, higher = more signal;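 note: binding of the protein to compounds printed on small-molecule microarray slides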
# [8] = FRG1 promoter luciferase signal modulators, primary screen, FRG1 inhibition for FSHD, cell-based, C2C12 myotubes, firefly/Renilla luciferase, luminescence (AID 1084); details: higher = more signal, called active from +8 up or from −8 down
# [9] = binders of probe aFST on microarray, primary screen, stem cell growth factor project, biochemical, small-molecule microarray, fluorescence 635/667 (AID 1086); details: higher = more signal;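 note: score merges 667 nm fluorescence with signal-to-noise of each printed compound spot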
# [10] = binders of probe aHhip on microarray, primary screen, stem cell growth factor project, biochemical, small-molecule microarray, fluorescence 635/667 (AID 1087); details: higher = more signal;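 note: score merges spot fluorescence at 667nm with spot signal to noise ratio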
# [11] = tested on: PRMT1 (protein arginine N-methyltransferase 1); test: PRMT1 binders on small-molecule microarrays, primary screen, biochemical, small-molecule microarray, 635 nm fluorescence (AID 1088); details: small-molecule microarray binding, higher = more signal;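 note: binding of Prmt1 protein to compounds spotted on small-molecule microarray slides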
# [12] = yeast growth modulation, basal conditions, primary screen, YJM789 clinical isolate, OD600, 24 h (AID 1089);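 note: growth of clinical yeast isolate S. cerevisiae YJM 789 seeded 1000 cells per well; test concentration not given here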; details: S. cerevisiae YJM789 growth, higher = more signal, called active from +8 up or from −8 down
# [13] = fission yeast growth modulation, primary screen, strain 972, OD600, 24 h, no modulator (AID 1090);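 note: basal condition with compound alone and no growth modifier present; test concentration not given here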; details: S. pombe 972 growth, higher = more signal, called active from +8 up or from −8 down
# [14] = S. cerevisiae growth modulation with rapamycin, primary screen, strain BY4716, OD600, 96 h (AID 1091); details: higher = more signal, called active from +8 up or from −8 down; note: test concentration not given here
# [15] = target: Torsin-1A-interacting protein 2 (Homo sapiens) (UniProt Q8NFQ8); test: LULL1 binders on small-molecule microarray, primary screen, cell lysate, human LULL1 lysate, 635/667 nm fluorescence (AID 1092); details: hLULL1 lysate binding, 635 nm fluorescence, higher = more signal;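 note: probe is lysate of COS7 cells overexpressing human LULL1; score merges per-feature 667 nm fluorescence with signal-to-noise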
# [16] = E. coli growth modulation, two-sided OD650, primary screen, E. coli filamentation project, strain DRC41, 24 h (AID 1093); details: OD650, 24 h, higher = more signal, called active from +8 up or from −8 down;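 note: MC1000 strain lacking acrAB efflux and sulA so SOS filamentation is blocked; test concentration not given here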
# [17] = small-molecule microarray binders of probe aLefty2, primary screen, biochemical, biotinylated probe, 635/667 nm fluorescence (AID 1094); details: higher = more signal;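 note: score merges spot fluorescence near 667 nm with spot signal-to-noise ratio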
# [18] = tested on: Noggin (protein binding on small-molecule microarray); test: Noggin binders on small-molecule microarray, primary screen, biochemical, 635/667 nm fluorescence (AID 1095); details: 635 nm fluorescence, higher = more signal;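 note: score merges 667 nm feature fluorescence with signal to noise over triplicate slides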
# [19] = target: Neurogenic locus notch homolog protein 3 (Homo sapiens) (UniProt Q9UM47); test: NOTCH3 binders on small-molecule microarray, primary screen, biochemical, 635/667 nm fluorescence (AID 1096); details: NOTCH3 binding, 635 nm fluorescence, higher = more signal
# [20] = small-molecule microarray binders of probe aEGFR, primary screen, biochemical, biotinylated probe, 635/667 nm fluorescence (AID 1097); details: higher = more signal;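 note: probe is a biotinylated anti-EGFR antibody binding compounds printed on slides; score combines fluorescence near 667 nm and signal to noise of each spot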
# Chain of Neurogenic locus notch homolog protein 2 (Homo sapiens) (Q04721 whole entry, looked up, canonical isoform): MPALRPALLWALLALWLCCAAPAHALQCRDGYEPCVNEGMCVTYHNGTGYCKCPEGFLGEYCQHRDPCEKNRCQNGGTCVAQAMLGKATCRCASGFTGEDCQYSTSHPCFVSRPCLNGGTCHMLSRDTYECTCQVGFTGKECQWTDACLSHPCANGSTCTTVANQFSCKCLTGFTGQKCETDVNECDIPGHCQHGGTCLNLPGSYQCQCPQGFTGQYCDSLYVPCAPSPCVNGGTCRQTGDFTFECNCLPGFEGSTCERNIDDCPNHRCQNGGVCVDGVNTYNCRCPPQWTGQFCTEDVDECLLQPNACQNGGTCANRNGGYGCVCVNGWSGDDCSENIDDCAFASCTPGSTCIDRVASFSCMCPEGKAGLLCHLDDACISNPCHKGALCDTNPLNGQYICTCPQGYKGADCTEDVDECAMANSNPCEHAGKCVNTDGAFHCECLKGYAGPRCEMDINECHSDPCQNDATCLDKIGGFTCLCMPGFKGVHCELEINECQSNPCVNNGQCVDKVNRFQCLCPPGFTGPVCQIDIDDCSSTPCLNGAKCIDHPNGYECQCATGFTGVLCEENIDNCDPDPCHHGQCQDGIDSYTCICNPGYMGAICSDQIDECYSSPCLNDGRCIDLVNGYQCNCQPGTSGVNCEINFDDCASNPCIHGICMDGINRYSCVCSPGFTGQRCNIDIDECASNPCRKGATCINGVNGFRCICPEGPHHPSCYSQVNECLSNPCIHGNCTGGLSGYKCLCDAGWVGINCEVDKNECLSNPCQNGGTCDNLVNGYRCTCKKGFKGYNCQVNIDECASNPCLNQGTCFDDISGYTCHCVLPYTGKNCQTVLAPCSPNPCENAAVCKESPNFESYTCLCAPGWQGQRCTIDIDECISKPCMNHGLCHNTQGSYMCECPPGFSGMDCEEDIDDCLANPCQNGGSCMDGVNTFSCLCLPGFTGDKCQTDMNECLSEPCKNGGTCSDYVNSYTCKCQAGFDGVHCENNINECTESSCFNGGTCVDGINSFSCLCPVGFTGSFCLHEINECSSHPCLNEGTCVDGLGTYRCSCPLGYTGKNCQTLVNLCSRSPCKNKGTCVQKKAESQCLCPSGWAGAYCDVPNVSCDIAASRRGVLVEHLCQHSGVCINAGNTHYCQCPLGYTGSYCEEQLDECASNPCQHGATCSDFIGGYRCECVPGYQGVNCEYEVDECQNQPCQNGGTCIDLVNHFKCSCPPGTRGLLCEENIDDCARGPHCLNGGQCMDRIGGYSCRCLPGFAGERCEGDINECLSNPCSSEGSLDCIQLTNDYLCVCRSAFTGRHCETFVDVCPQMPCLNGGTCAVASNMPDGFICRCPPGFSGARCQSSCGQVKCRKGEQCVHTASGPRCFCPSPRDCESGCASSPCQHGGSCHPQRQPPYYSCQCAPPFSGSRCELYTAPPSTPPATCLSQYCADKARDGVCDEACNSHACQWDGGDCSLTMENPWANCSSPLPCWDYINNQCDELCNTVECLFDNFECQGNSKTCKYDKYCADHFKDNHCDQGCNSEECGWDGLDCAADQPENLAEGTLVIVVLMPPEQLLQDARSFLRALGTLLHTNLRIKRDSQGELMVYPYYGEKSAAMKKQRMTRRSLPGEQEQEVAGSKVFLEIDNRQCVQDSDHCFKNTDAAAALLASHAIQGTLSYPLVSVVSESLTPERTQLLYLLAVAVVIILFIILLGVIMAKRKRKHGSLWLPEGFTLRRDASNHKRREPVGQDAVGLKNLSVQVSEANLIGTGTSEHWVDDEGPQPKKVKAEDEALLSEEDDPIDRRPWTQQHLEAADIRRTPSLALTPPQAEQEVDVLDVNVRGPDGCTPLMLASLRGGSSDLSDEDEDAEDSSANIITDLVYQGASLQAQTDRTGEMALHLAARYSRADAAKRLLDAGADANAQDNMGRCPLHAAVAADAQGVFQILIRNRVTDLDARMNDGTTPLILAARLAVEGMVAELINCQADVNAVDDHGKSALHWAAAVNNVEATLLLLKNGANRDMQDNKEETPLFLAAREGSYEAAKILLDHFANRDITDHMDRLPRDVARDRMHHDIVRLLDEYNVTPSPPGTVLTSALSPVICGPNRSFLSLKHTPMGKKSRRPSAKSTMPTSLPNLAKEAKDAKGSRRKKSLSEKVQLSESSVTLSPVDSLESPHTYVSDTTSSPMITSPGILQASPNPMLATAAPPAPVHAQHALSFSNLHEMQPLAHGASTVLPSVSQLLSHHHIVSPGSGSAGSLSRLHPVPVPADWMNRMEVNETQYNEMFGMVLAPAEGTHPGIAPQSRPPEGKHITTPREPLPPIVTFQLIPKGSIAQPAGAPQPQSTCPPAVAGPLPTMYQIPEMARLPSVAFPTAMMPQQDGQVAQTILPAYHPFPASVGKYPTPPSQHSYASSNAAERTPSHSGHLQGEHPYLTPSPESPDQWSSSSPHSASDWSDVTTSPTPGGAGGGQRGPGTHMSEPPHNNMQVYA
# Chain of Torsin-1A-interacting protein 2 (Homo sapiens) (Q8NFQ8 whole entry, looked up): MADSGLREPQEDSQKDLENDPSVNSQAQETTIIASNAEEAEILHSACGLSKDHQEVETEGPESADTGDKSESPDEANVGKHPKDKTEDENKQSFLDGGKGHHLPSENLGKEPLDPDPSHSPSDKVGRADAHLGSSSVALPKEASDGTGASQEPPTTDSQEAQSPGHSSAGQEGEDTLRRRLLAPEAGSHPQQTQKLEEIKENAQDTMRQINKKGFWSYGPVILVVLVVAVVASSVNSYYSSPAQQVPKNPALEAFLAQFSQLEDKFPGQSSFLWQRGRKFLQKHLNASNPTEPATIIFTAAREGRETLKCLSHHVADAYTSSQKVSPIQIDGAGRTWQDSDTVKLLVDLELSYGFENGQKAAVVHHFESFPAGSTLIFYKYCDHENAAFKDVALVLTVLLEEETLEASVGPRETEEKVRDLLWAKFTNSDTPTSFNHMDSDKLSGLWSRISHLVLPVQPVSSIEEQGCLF
# Chain of Pro-neuregulin-1, membrane-bound isoform (Homo sapiens) (Q02297 whole entry, looked up, the tested form may be a part, canonical isoform): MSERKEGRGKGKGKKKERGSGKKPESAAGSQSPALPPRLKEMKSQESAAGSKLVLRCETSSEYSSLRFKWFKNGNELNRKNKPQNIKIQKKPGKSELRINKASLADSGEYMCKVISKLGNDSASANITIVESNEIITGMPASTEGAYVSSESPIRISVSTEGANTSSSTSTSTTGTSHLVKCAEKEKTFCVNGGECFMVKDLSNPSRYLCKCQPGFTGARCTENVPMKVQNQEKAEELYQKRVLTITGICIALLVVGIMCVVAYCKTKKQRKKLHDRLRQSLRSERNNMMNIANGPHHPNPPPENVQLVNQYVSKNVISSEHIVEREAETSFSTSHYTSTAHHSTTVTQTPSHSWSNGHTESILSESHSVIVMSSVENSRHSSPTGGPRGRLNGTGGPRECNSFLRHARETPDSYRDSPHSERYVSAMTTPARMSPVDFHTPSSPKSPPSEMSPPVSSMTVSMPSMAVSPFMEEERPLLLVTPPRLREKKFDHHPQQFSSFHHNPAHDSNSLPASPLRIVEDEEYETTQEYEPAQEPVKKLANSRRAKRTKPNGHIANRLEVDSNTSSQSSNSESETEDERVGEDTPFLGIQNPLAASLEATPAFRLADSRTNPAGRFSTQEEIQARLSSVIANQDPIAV
SMILES,composite z-score [1],composite z-score [2],composite z-score [3],composite z-score [4],composite z-score [5],composite z-score [6],composite z-score [7],z-score [8],composite z-score [9],composite z-score [10],composite z-score [11],z-score [12],z-score [13],z-score [14],composite z-score [15],z-score [16],composite z-score [17],composite z-score [18],composite z-score [19],composite z-score [20]
COc1ccc([Si](C)(C)[C@@H]2[C@@H](CCn3cc(CCO)nn3)O[C@]3(C(=O)N(Cc4ccc(N5C(=O)c6cccc7cccc5c67)cc4)c4ccccc43)[C@H]2C)cc1,-0.279,0.749,-0.0656,-0.0139,0.142,1.26,0.742,-3.48 (inactive),0.299,0.154,1.51,0.0277 (inactive),0.858 (inactive),12.7 (active),0.986,2.61 (inactive),-0.0564,0.376,0.802,-0.0138
COC(=O)C(CC#Cc1ccc2c(c1)[C@]1(C(=O)N2)[C@H](C(=O)O)[C@H]2C(=O)O[C@H](c3ccccc3)[C@H](c3ccccc3)N2[C@@H]1c1ccc(OCCO)cc1)C(=O)OC,-0.0148,1.74,-0.0144,0.767,1.17,2.11,1.31,-1.19 (inactive),0.6,-0.0994,1.55,0.299 (inactive),-1.91 (inactive),-1.38 (inactive),3.03,3.49 (inactive),-0.0816,0.245,0.983,-0.0728
COc1ccc([Si](C)(C)[C@H]2[C@H](CC(=O)N(CCO)Cc3ccccc3)O[C@@]3(C(=O)N(Cc4cccc(N5C(=O)COc6ccccc65)c4)c4ccccc43)[C@@H]2C)cc1,1.54,0.347,-0.106,0.585,0.703,1.11,1.27,-1.84 (inactive),-0.103,0.245,1.44,2.21 (inactive),0.272 (inactive),3.48 (inactive),2.13,2.09 (inactive),-0.0846,0.97,0.496,0.0927
COCCCNC(=O)[C@@]1(C)c2ccccc2C(=O)N(Cc2cc(F)cc(C(F)(F)F)c2)[C@H]1c1ccc(CO)cc1,1.57,-0.12,-0.145,-0.103,-1.19,0.595,1.45,-1.65 (inactive),-0.738,-0.196,0.851,1.65 (inactive),-0.351 (inactive),0.459 (inactive),2.32,0.985 (inactive),0.584,-1.44,-1.22,-0.293
C=C[C@H](OC)[C@@H](OC(=O)Nc1ccc(OC)cc1)c1ccc(OC)c(O)c1,1.46,-0.68,-0.209,-1.29,-2.83,0.272,0.843,1.51 (inactive),-1.11,-0.487,-1.07,0.698 (inactive),-0.133 (inactive),0.551 (inactive),-0.0649,2.09 (inactive),-0.21,-1.8,-0.805,-0.373
CC(C)N1CC=CC23O[C@@H]4/C=C\CCCOC(=O)C4[C@H]2C(=O)N(CCCO)[C@@H]3C1=O (stereo not given in full),0.495,2.3,-0.01,0.215,-0.615,0.0034,1.14,1 (inactive),-0.623,-0.374,-0.78,0.759 (inactive),-0.76 (inactive),0.752 (inactive),2.15,1.77 (inactive),-0.221,-1.17,0.0751,-0.285
C=C(C1=CCN(S(=O)(=O)c2ccc(C)cc2)C1)[C@@H](OC(C)=O)[C@@H]1CCCN1S(=O)(=O)c1ccccc1[N+](=O)[O-],-0.0883,-0.189,-0.05,0.487,-0.574,-0.158,0.406,-3.21 (inactive),-0.344,-0.0994,-0.267,0.943 (inactive),0.0893 (inactive),1.82 (inactive),1.2,2.89 (inactive),-0.297,-0.305,0.127,-0.202
CC(CO)N1C(=O)[C@@H]2C3C(=O)OCCC/C=C\[C@H]3OC23C=CCN(Cc2ccccc2)C(=O)[C@@H]13 (stereo not given in full),0.418,-0.338,-0.143,-0.486,-0.847,-0.512,0.18,0.227 (inactive),-0.0745,-0.0239,0.432,-0.537 (inactive),-2.16 (inactive),-0.875 (inactive),-0.0166,2.31 (inactive),-0.16,-0.545,-0.505,-0.186
C=C(COC)C(=O)CC[C@@H](OC(=O)c1ccccc1-c1ccccc1C(=O)O)c1cccc(OCCO)c1,-0.124,0.098,-0.14,0.457,-0.66,0.691,0.137,0.658 (inactive),-0.0665,-0.0645,0.437,0.586 (inactive),-1.51 (inactive),-0.409 (inactive),0.132,0.826 (inactive),-0.183,0.518,-0.338,-0.173
C=C(COC)/C(=C/C[C@H](OC(C)=O)c1cccc(OCCO)c1)c1cc(C(=O)OC)ccc1OC,-0.269,0.952,-0.0986,0.318,-0.38,0.0557,0.691,-3.63 (inactive),0.276,-0.0296,0.905,-25.1 (active),-20.5 (active),-4.33 (inactive),0.574,1.57 (inactive),0.0056,1.29,0.694,-0.151
COCCCNC(=O)[C@@]1(CCS(=O)(=O)c2ccccc2)N=C(c2ccc(OCCCO)cc2)O[C@H]1c1ccccc1CN=[N+]=[N-],1.06,0.865,0.331,1.12,1.25,1.01,1.22,-0.891 (inactive),1.25,0.0515,1.54,-1.61 (inactive),-1.21 (inactive),0.468 (inactive),2.65,2.4 (inactive),0.568,1.9,1.07,0.242
C[C@@H](OCc1ccccc1)C1NC(=O)[C@@]23C(=O)N[C@@H](Cc4ccccc4)C2[C@H](C)[C@@]2(C)O[C@H]2C3/C=C/C/C=C\CNC(=O)[C@@H]2CCCN2C1=O (stereo not given in full),-0.0401,-0.332,-0.146,-0.595,-0.571,-0.52,0.633,1.91 (inactive),-0.111,-0.343,-0.449,-0.399 (inactive),-0.985 (inactive),-0.266 (inactive),-0.139,2.34 (inactive),-0.0901,-0.315,-0.665,-0.209
CC(=O)NCCCC[C@@H]1NC(=O)[C@@H]2C[C@H](C(=O)O)[C@H](c3cccc(OCCO)c3)N2C1=O,-0.16,0.619,-0.112,0.321,0.124,0.0677,1.31,0.356 (inactive),0.199,-0.153,1.55,1.18 (inactive),-0.201 (inactive),1.46 (inactive),0.654,0.809 (inactive),-0.0846,1.6,0.58,0.0437
COCCOC(=O)N1C(=O)[C@@]2(c3cc(C#CCNC(N)=O)ccc31)[C@H](c1ccccc1OCCO)N1[C@H](c3ccccc3)[C@H](c3ccccc3)OC(=O)[C@H]1[C@@H]2C(=O)Nc1nc2ccccc2s1,0.171,1.05,-0.0893,0.158,0.931,0.582,0.627,1.18 (inactive),0.986,0.0623,1.28,0.314 (inactive),-0.364 (inactive),1.99 (inactive),1.58,2.67 (inactive),0.136,0.345,0.799,-0.0732
CCOC(=O)C[C@H]1[C@H](OC(=O)c2ccc(-c3ccccc3)cc2)[C@@H](NC(=O)C2CCCCC2)c2cc(OCCCO)ccc2N1C(=O)c1ccc2ccccc2n1,0.0371,0.3,-0.0788,0.361,0.689,0.738,0.741,-0.429 (inactive),0.483,-0.226,1.12,-0.778 (inactive),-1.55 (inactive),-0.327 (inactive),1.72,2.33 (inactive),0.0366,0.0692,1.1,-0.0631
COCCOC(=O)N1C(=O)[C@@]2(c3ccccc31)[C@H](C(=O)Nc1nc3ccccc3s1)[C@H]1C(=O)O[C@H](c3ccccc3)[C@H](c3ccccc3)N1[C@@H]2c1ccc(O)cc1,0.0605,0.202,0.074,0.823,1.44,0.57,1.28,2.8 (inactive),0.442,0.0302,1.53,3.43 (inactive),1.8 (inactive),8.35 (active),1.76,2.9 (inactive),0.219,0.565,1.1,0.254
COCCOC(=O)N1C(=O)[C@@]2(c3cc(C#CC4(O)CCCCCC4)ccc31)[C@H](C(=O)NC[C@H](O)c1ccccc1)[C@H]1C(=O)O[C@H](c3ccccc3)[C@H](c3ccccc3)N1[C@@H]2c1ccccc1OCCO,-0.0213,0.621,-0.0628,0.695,1.03,1.29,1.23,0.153 (inactive),0.627,0.0044,1.55,2.64 (inactive),0.623 (inactive),6.84 (inactive),2.69,1.97 (inactive),0.101,1.3,1.04,0.0343
C=C(C(=O)CC[C@@H](OC(C)=O)c1ccccc1OCCO)C(C)C,-0.354,-0.363,-0.133,0.664,-0.553,-0.267,-0.29,-2.13 (inactive),-0.575,-0.0994,0.526,-6.28 (inactive),-20.5 (active),-2.44 (inactive),-0.0719,1.27 (inactive),-0.2,-0.0776,0.232,-0.249
CC(C)NC(=O)[C@@H]1c2ccccc2C(=O)N(Cc2cc(F)cc(C(F)(F)F)c2)[C@H]1c1ccc(CO)cc1,1.02,-0.197,-0.141,-1.12,-0.636,0.433,0.844,0.842 (inactive),0.136,-0.149,-0.305,-0.354 (inactive),-0.92 (inactive),-1.17 (inactive),2.48,1.52 (inactive),0.0071,-1.34,-0.706,0.0629
